From PubChem BioAssay (Tox21)
A number with no mark means an inactive call. Records with an inconclusive call do not appear. Where a call stands in place of a potency, no number is given. Active and inactive are the calls of the source. Calls follow the shape of the dose curve; as a rule, active = well fitted curve in the direction sought with a large enough effect in the repeat runs; inconclusive = weak or mixed curves; inactive = no such curve, though single readings can be large; an effect the other way counts as inactive or inconclusive.

Assays:
[1] = A CellTox Green Cytotoxicity Assay to monitor cytotoxicity in HEK293 cells - 40 hour (AID 1224871); also: nearly all actives have a fitted effect of over 45% in size; also: potency is read from the fitted curve at half-maximal effect
Procedure, shortened: (§1)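 Read-out: fluorescence of a cell-impermeant cyanine dye staining DNA of dead cells, proportional to cytotoxicity. HEK293, 600 cells/well with reagent, compound (23 nL DMSO) added after 5 h; reads at 0, 8, 16, 24, 32, 40 h.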

[2] = qHTS RealTime-Glo MT Cell Viability Assay in HEK293 cells - 16 hour (AID 1224872); also: top concentration of the series differs between compounds; nearly all actives have a fitted effect of over 50% in size
Procedure, shortened: (§2)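 HEK293 cells were seeded at 600 cells/well together with NanoLuc luciferase and cell-permeant prosubstrate, preincubated 5 h at 37 C/5% CO2, then given compound in DMSO by pintool. Luminescence from viable-cell prosubstrate reduction was read repeatedly over 40 h.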

[3] = qHTS RealTime-Glo MT Cell Viability Assay in HepG2 cells - 8 hour (AID 1224873); also: nearly all actives have a fitted effect of over 55% in size
Procedure, shortened: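 Real-time viability: cells seeded at 600 per well together with NanoLuc and cell-permeant prosubstrate, compounds added after 5 h incubation. Luminescence tracked at 0, 8, 16, 24, 32 and 40 h of exposure.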

[4] = A CellTox Green Cytotoxicity Assay to monitor cytotoxicity in HEK293 cells - 24 hour (AID 1224875); also: series mostly up to about 77 µM; nearly all actives have a fitted effect of over 45% in size
Procedure, shortened: as §1

[5] = A CellTox Green Cytotoxicity Assay to monitor cytotoxicity in HepG2 cells - 16 hour (AID 1224876); also: nearly all actives have a fitted effect of over 45% in size
Procedure, shortened: (§3)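 HepG2, 600 cells/well premixed w/ CellTox Green; 5 h settle, 37 C/5% CO2; pintool cpd add (DMSO); 37 C, 40 h; fluorescence read at 0, 8, 16, 24, 32, 40 h.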

[6] = qHTS RealTime-Glo MT Cell Viability Assay in HepG2 cells - 32 hour (AID 1224877); also: nearly all actives have a fitted effect of over 55% in size
Procedure, shortened: (§4)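 HepG2 cells were seeded at 600 cells/well together with NanoLuc luciferase and a cell-permeant prosubstrate, preincubated 5 h at 37 C/5% CO2, then pin-dosed with compounds in DMSO. Nonlytic luminescence from viable cells was read at each time point.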

[7] = A CellTox Green Cytotoxicity Assay to monitor cytotoxicity in HepG2 cells - 24 hour (AID 1224878); also: nearly all actives have a fitted effect of over 45% in size; also: potency is read from the fitted curve at half-maximal effect
Procedure, shortened: as §3

[8] = qHTS RealTime-Glo MT Cell Viability Assay in HEK293 cells - 0 hour (AID 1224880)
Procedure, shortened: (§5)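 Luminescence readout at each listed time point; HEK293, 600 cells/well, RealTime-Glo MT reagent added with cells; compounds pinned (23 nL in DMSO) after 5 h at 37 C; continuous culture at 37 C.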

[9] = A CellTox Green Cytotoxicity Assay to monitor cytotoxicity in HEK293 cells - 32 hour (AID 1224881); also: nearly all actives have a fitted effect of over 40% in size; also: potency is read from the fitted curve at half-maximal effect
Procedure, shortened: as §1

[10] = A CellTox Green Cytotoxicity Assay to monitor cytotoxicity in HepG2 cells - 0 hour (AID 1224882); also: nearly all actives have a fitted effect of over 35% in size
Procedure, shortened: as §3

[11] = A CellTox Green Cytotoxicity Assay to monitor cytotoxicity in HepG2 cells - 32 hour (AID 1224883); also: nearly all actives have a fitted effect of over 50% in size
Procedure, shortened: as §3

[12] = A CellTox Green Cytotoxicity Assay to monitor cytotoxicity in HEK293 cells - 8 hour (AID 1224884); also: nearly all actives have a fitted effect of over 35% in size
Procedure, shortened: as §1

[13] = qHTS RealTime-Glo MT Cell Viability Assay in HepG2 cells - 16 hour (AID 1224885); also: nearly all actives have a fitted effect of over 50% in size
Procedure, shortened: as §4

[14] = qHTS RealTime-Glo MT Cell Viability Assay in HEK293 cells - 8 hour (AID 1224887); also: top concentration of the series differs between compounds; nearly all actives have a fitted effect of over 50% in size
Procedure, shortened: as §5

[15] = A CellTox Green Cytotoxicity Assay to monitor cytotoxicity in HEK293 cells - 16 hour (AID 1224888); also: nearly all actives have a fitted effect of over 35% in size
Procedure, shortened: as §1

[16] = qHTS RealTime-Glo MT Cell Viability Assay in HepG2 cells - 0 hour (AID 1224889); also: nearly all actives have a fitted effect of over 50% in size
Procedure, shortened: as §4

[17] = A CellTox Green Cytotoxicity Assay to monitor cytotoxicity in HepG2 cells - 8 hour (AID 1224890); also: nearly all actives have a fitted effect of over 45% in size
Procedure, shortened: as §3

[18] = qHTS RealTime-Glo MT Cell Viability Assay in HEK293 cells - 40 hour (AID 1224874); details: RealTime-Glo luminescence; max response: stronger effect = lower value; also: nearly all actives have a fitted effect of over 50% in size; also: potency is read from the fitted curve at half-maximal effect
Procedure, shortened: as §5

[19] = A CellTox Green Cytotoxicity Assay to monitor cytotoxicity in HepG2 cells - 40 hour (AID 1224879); also: nearly all actives have a fitted effect of over 40% in size; also: potency is read from the fitted curve at half-maximal effect
Procedure, shortened: as §3

[20] = qHTS RealTime-Glo MT Cell Viability Assay in HEK293 cells - 24 hour (AID 1224886); also: nearly all actives have a fitted effect of over 50% in size; also: potency is read from the fitted curve at half-maximal effect
Procedure, shortened: as §2

CCOC(=O)NC(=S)Nc1ccccc1NC(=S)NC(=O)OCC
Potency [1]: inactive | Potency [2]: inactive | Potency [3]: inactive | Potency [4]: inactive | Potency [5]: inactive | Potency [6]: inactive | Potency [7]: inactive | outcome [8]: inactive | Potency [9]: inactive | outcome [10]: inactive | Potency [11]: inactive | Potency [12]: inactive | Potency [13]: inactive | Potency [14]: inactive | Potency [15]: inactive | Potency [16]: inactive | Potency [17]: inactive

CNC(=O)Oc1c(C(C)(C)C)cc(C)cc1C(C)(C)C
Potency [1]: inactive | Potency [2]: inactive | Potency [3]: inactive | max response [18]: -2.73% | Potency [5]: inactive | Potency [6]: inactive | Potency [7]: inactive | Potency [19]: inactive | outcome [8]: inactive | outcome [10]: inactive | Potency [11]: inactive | Potency [12]: inactive | Potency [13]: inactive | Potency [20]: inactive | Potency [15]: inactive | Potency [16]: inactive | Potency [17]: inactive

CCCCOC(=O)c1ccccc1N
Potency [1]: 49.3 µM (active) | Potency [2]: inactive | Potency [3]: inactive | max response [18]: 0.429% | Potency [5]: inactive | Potency [6]: inactive | Potency [7]: 49.3 µM (active) | Potency [19]: 55.3 µM (active) | outcome [8]: inactive | outcome [10]: inactive | Potency [12]: inactive | Potency [13]: inactive | Potency [20]: inactive | Potency [14]: inactive | Potency [16]: inactive | Potency [17]: inactive

COc1ncc(F)c2nc(S(=O)(=O)Nc3c(F)cccc3F)nn12
Potency [1]: 13.9 µM (active) | Potency [2]: inactive | Potency [3]: inactive | max response [18]: 6.8% | Potency [5]: inactive | Potency [6]: inactive | Potency [7]: inactive | Potency [19]: inactive | outcome [8]: inactive | Potency [9]: 13.9 µM (active) | outcome [10]: inactive | Potency [11]: inactive | Potency [13]: inactive | Potency [20]: inactive | Potency [14]: inactive | Potency [16]: inactive

CCC#N
Potency [1]: inactive | Potency [2]: inactive | Potency [3]: inactive | max response [18]: 0.0723% | Potency [5]: inactive | Potency [6]: inactive | Potency [7]: inactive | Potency [19]: inactive | outcome [8]: inactive | Potency [9]: inactive | outcome [10]: inactive | Potency [11]: inactive | Potency [13]: inactive | Potency [20]: inactive | Potency [14]: inactive | Potency [15]: inactive | Potency [17]: inactive

Fc1ccc(C2(Cn3cncn3)OC2c2ccccc2Cl)cc1 (stereo unspecified)
Potency [3]: inactive | Potency [18]: 27.5 µM (active) | Potency [4]: inactive | Potency [5]: inactive | Potency [6]: inactive | outcome [8]: inactive | Potency [9]: inactive | outcome [10]: inactive | Potency [13]: inactive | Potency [20]: 43.6 µM (active) | Potency [15]: inactive | Potency [16]: inactive | Potency [17]: inactive

COC(C)(C)C
Potency [2]: inactive | Potency [3]: inactive | max response [18]: 6.3% | Potency [5]: inactive | Potency [6]: inactive | Potency [7]: inactive | Potency [19]: inactive | outcome [8]: inactive | Potency [9]: inactive | outcome [10]: inactive | Potency [11]: inactive | Potency [12]: inactive | Potency [13]: inactive | Potency [20]: inactive | Potency [14]: inactive | Potency [15]: inactive | Potency [16]: inactive | Potency [17]: inactive

Cc1ccccc1CO[C@@H]1C[C@@]2(C(C)C)CC[C@]1(C)O2
Potency [2]: inactive | Potency [3]: inactive | max response [18]: -15.4% | Potency [5]: inactive | Potency [6]: inactive | Potency [7]: inactive | Potency [19]: inactive | outcome [8]: inactive | outcome [10]: inactive | Potency [11]: inactive | Potency [12]: inactive | Potency [14]: inactive | Potency [15]: inactive | Potency [16]: inactive | Potency [17]: inactive

O=C(Cc1ccccc1)OCc1ccccc1
Potency [2]: inactive | Potency [3]: inactive | max response [18]: -18.6% | Potency [4]: inactive | Potency [5]: inactive | Potency [6]: inactive | Potency [7]: inactive | Potency [19]: inactive | outcome [8]: inactive | outcome [10]: inactive | Potency [11]: inactive | Potency [12]: inactive | Potency [20]: inactive | Potency [14]: inactive | Potency [15]: inactive | Potency [16]: inactive | Potency [17]: inactive

CCc1cc2c(s1)-n1c(C)nnc1CN=C2c1ccccc1Cl
Potency [2]: inactive | Potency [3]: inactive | max response [18]: -28.6% | Potency [5]: inactive | Potency [6]: inactive | Potency [7]: inactive | Potency [19]: inactive | outcome [8]: inactive | outcome [10]: inactive | Potency [11]: inactive | Potency [13]: inactive | Potency [20]: inactive | Potency [14]: inactive | Potency [16]: inactive | Potency [17]: inactive
